Experiment [1] has as its target Thyroid hormone receptor beta (Homo sapiens) (UniProt P10828). Kind of experiment: qHTS assay for small molecule antagonists of thyroid hormone receptor beta signaling (AID 588547; active = well fitted inhibition curve with a large enough effect in the signal ratio, with a control signal flat, not every such curve was filed as active; the % refers to the signal ratio;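 note: cells stimulated with 0.4 nM T3 agonist during compound exposure; % is set by controls: 0 for no effect and ±100 for the full control effect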). Particulars: TR-UAS-bla HEK293, beta-lactamase ratio, antagonist mode, 18 h. Summed up: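 Inhibition of T3-driven (0.4nM final) beta-lactamase reporter activity was measured over 0.59 nM to 92 uM compound after 18 h at 37 C. The cells were GripTite HEK293 TR-UAS-bla in charcoal/dextran-stripped serum, with CCF4 ratio read-out and IC50 from Hill fits.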

The target of experiment [2] is Voltage-gated inwardly rectifying potassium channel KCNH2 (Homo sapiens) (UniProt Q12809). Kind of experiment: qHTS Assay for Small Molecule Inhibitors of the Human hERG Channel Activity (AID 588834).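 Note: lower thallium flux fluorescence means stronger hERG block; nearly all actives have a fitted effect of over 50% in size.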 Note: potency is the fitted concentration of half-maximal effect. The settings on record: U2OS BacMam hERG, FluxOR thallium flux fluorescence; series mostly up to 46.1 µM. Summed up:
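Kinetic FDSS fluorescence; U2OS + hERG BacMam (~100 virus particles/cell); FluxOR Tl+ flux; ~10 min cpd; AC50 (Hill).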

Experiment [3] concerns the target Luciferin 4-monooxygenase (Photinus pyralis) (UniProt P08659). As to the kind of experiment: Biochemical firefly luciferase enzyme assay for NPC (AID 624030).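 Note: purified P. pyralis luciferase at 10 nM with luciferin and ATP substrate; 0% = DMSO and -100% = full luciferase inhibition by PTC124 control; nearly all actives have a fitted effect of over 70% in size.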 The settings on record: purified P. pyralis luciferase, luminescence, 5 min; series mostly up to 58.6 µM. Summed up:
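Direct inhibition of firefly luciferase enzyme (10 nM final, 50 mM Tris Acetate) assessed by luminescence within 5 minutes. Percent activity scaled between DMSO and PTC124 positive control, with concentration-effect curves classified by fit quality and response.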

The nature of experiment [4]: S16 Schwann cell viability assay (CellTiter-Glo assay) (AID 624031).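 Note: native untransfected S16 rat Schwann cells; cellular ATP luminescence as a viability measure; plate controls were DMSO-treated cells for no effect and cell-free wells for full effect; nearly all actives have a fitted effect of over 70% in size.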 The settings on record: S16 rat Schwann cells viability, 24 h; series mostly up to 57.5 µM. A digest of the protocol:
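Following overnight culture in 10% FBS DMEM, parental S16 rat Schwann cells are dosed for 24 h at 37 °C. Viability is read as CellTiter-Glo luminescence and expressed as % activity relative to DMSO (0%) and no-cell wells.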
A general note: Cellular ATP, detected with luciferase, serves as a proxy for viable cell number.

The nature of experiment [5]: S16 Schwann cell PMP22 intronic element firefly luciferase assay (AID 624032).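 Note: plate controls were DMSO for no effect and PTC124 positive control mean for full effect; nearly all actives have a fitted effect of over 30% in size.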 The settings on record: S16 rat Schwann cells, PMP22 element FLuc, 24 h; series mostly up to 57.5 µM. Summed up:
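Luciferase reporter of PMP22 intronic-element expression in stably transfected S16 rat Schwann cells, read by ONE-Glo luminescence after 24 h compound exposure at 37 C. Activity scaled between DMSO (0%) and positive-control PTC124; concentration-effect curves quality-classified.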

Experiment [6] is described as follows: S16 Schwann cell PMP22 intronic element beta-lactamase assay (AID 624044; calls by dose curve;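 note: 0% = DMSO and -100% = potassium clavulanate positive control; nearly all actives have a fitted effect of over 15% in size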). Particulars: S16 rat Schwann cells, PMP22 element beta-lactamase FRET, 24 h; series mostly up to 38.3 µM. Summed up: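 Rat S16 Schwann cells with beta-Lac driven by a PMP22 intronic element, compound-treated 24 h at 37 °C. LiveBLAzer FRET B/G read: 460 nm normalized to potassium clavulanate vs DMSO; 535 nm FRET as viability; concentration-effect curves classified.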

Experiment [7] has as its target Glutaminase kidney isoform, mitochondrial (Homo sapiens) (UniProt O94925). As to the kind of experiment: qHTS for Inhibitors of Glutaminase (GLS): LOPAC Validation (AID 624146).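 Note: glutamate product detected by oxidase and peroxidase coupled Amplex red fluorescence gain; % is set by controls: 0 for no effect and ±100 for the full control effect; nearly all actives have a fitted effect of over 60% in size.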 The settings on record: glutaminase enzyme activity inhibition; series mostly up to 46.1 µM. Summed up: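 Assay buffer: 45 mM KH2PO4 pH 8.2, 0.02% Tween-20. hKGA acts on L-glutamine (1 mM solution added); product glutamate is reported by an oxidase/peroxidase Amplex Red coupling, with fluorescence taken at baseline and 30 min.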

Experiment [8] in a line: qHTS of Trypanosoma Brucei Inhibitors: LOPAC Validation (AID 624147). Note: 0% is about no effect. Particulars: purified enzyme assay, luminescence, 45 min; series mostly up to 57.5 µM. Summed up: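 Glycolytic pyruvate kinase of T. brucei was incubated with substrate, test compound and 130 uM ADP for 45 minutes at room temperature. Luminescent Kinase-Glo Plus signal was measured after 10 minutes.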
(In general: In qHTS, concentration-response curves come from the screen itself.)

The target in experiment [9] is Glucagon-like peptide 1 receptor (Homo sapiens) (UniProt P43220). As to the kind of experiment: qHTS of GLP-1 Receptor Agonists: LOPAC Validation (AID 624148).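 Note: luminescence from a luciferase reporter switched on by cAMP; 0% is about no effect; higher luminescence signal means agonism.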 The settings on record: GLP-1R agonist cell assay; series mostly up to 46.1 µM. A digest of the protocol: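 Agonism scored as increased luciferase luminescence driven by cAMP in HEK293 clones carrying GLP-1R. Cells settled 12 hours, received compound for 4-6 hr at 37 deg C, 5% CO2, and were read after 12 min detection reagent at RT.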
Sequence of Glucagon-like peptide 1 receptor (Homo sapiens) (P43220 whole entry, looked up): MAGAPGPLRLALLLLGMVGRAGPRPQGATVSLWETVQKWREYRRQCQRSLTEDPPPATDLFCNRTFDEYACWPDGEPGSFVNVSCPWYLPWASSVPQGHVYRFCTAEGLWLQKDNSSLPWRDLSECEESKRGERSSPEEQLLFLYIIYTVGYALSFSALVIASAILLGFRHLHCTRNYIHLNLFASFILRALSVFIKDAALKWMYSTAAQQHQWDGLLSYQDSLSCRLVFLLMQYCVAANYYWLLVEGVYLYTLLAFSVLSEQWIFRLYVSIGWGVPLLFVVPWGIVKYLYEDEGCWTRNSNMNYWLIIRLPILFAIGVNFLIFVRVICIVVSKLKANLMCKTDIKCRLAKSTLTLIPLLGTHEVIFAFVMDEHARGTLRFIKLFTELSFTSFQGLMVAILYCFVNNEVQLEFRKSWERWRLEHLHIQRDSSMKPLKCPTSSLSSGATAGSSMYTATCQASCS

Experiment [10] in a line: HTS Assay for Allosteric Antagonists of the Human D2 Dopamine Receptor: Hit Validation in HTRF (AID 624455).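 Note: stable D1 dopamine receptor cell line scored for blocking the D1 response; % is set by controls: 0 for no effect and ±100 for the full control effect.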 The settings on record: Cells stably expressing D1 dopamine receptor, inhibition mode; series mostly up to 46.1 µM. A digest of the protocol:
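First, antagonism was screened by calcium flux in a force-coupled, inducible Hek293 Trex D2 line challenged with EC80 dopamine. Hits then went into an HTRF assay in cells stably expressing D1, testing inhibition of the D1 response.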
For orientation: TR-FRET usually uses a lanthanide donor and a delayed reading to cut background.

Experiment [11] is described as follows: qHTS assay for small molecule agonists of the antioxidant response element (ARE) signaling pathway (AID 651741; active = well fitted activation curve with a large enough effect in the signal ratio; the % refers to the signal ratio; note: potency is the fitted concentration of half-maximal effect; for activation: % of control where 0% means no effect). The settings on record: HepG2 ARE-bla reporter, beta-lactamase FRET ratio, 16 h; series mostly up to 96 µM. Summed up:
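Quantitative HTS in HepG2 cells stably expressing an ARE-beta-lactamase reporter; 16 h compound exposure at 37 C, followed by 2 h room-temperature incubation with LiveBLAzer B/G FRET substrate and fluorescence measurement.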

Experiment [12] can be described thus: qHTS of Nrf2 Activators: LOPAC Validation (AID 624149). Note: 0% is about no effect. Particulars: Nrf2/ARE reporter cell assay; series mostly up to 46.1 µM. A digest of the protocol:
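Luminescence read-out of ARE-luciferase activation: AREc32_Fluc cells treated with compounds for 24 hr at 37 deg C, then lysed with Steady-Glo for 30 min at room temperature before reading.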

Molecules are shown by their SMILES. Several values for one entry are separate records, joined by “and”; a condition that tells them apart may be missing. Identical values can stand only once. Values without a mark were called inactive. Records with an inconclusive call do not appear. Activity calls are given as the source filed them. Unless noted, calls come from the whole dose curve; as a rule, active = well fitted curve in the direction sought with a large enough effect; inconclusive = small, poorly fitted or top-dose-only effect, or another doubt; inactive = no such curve, though single readings can be large; an effect the other way counts as inactive or inconclusive.

Sequence of Thyroid hormone receptor beta (Homo sapiens) (P10828 whole entry, looked up): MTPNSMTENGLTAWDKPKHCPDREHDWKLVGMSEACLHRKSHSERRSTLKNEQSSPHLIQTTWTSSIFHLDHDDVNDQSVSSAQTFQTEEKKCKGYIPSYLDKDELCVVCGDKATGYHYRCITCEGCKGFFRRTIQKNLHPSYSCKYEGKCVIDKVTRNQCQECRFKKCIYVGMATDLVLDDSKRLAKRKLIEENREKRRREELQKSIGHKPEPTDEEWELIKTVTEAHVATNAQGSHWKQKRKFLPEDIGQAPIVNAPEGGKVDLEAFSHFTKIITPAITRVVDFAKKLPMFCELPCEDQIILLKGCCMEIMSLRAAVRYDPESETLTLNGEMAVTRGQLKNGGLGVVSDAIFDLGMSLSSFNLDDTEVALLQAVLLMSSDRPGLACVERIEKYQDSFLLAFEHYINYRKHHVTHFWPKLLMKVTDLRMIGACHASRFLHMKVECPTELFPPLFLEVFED
Sequence of Voltage-gated inwardly rectifying potassium channel KCNH2 (Homo sapiens) (Q12809 whole entry, looked up): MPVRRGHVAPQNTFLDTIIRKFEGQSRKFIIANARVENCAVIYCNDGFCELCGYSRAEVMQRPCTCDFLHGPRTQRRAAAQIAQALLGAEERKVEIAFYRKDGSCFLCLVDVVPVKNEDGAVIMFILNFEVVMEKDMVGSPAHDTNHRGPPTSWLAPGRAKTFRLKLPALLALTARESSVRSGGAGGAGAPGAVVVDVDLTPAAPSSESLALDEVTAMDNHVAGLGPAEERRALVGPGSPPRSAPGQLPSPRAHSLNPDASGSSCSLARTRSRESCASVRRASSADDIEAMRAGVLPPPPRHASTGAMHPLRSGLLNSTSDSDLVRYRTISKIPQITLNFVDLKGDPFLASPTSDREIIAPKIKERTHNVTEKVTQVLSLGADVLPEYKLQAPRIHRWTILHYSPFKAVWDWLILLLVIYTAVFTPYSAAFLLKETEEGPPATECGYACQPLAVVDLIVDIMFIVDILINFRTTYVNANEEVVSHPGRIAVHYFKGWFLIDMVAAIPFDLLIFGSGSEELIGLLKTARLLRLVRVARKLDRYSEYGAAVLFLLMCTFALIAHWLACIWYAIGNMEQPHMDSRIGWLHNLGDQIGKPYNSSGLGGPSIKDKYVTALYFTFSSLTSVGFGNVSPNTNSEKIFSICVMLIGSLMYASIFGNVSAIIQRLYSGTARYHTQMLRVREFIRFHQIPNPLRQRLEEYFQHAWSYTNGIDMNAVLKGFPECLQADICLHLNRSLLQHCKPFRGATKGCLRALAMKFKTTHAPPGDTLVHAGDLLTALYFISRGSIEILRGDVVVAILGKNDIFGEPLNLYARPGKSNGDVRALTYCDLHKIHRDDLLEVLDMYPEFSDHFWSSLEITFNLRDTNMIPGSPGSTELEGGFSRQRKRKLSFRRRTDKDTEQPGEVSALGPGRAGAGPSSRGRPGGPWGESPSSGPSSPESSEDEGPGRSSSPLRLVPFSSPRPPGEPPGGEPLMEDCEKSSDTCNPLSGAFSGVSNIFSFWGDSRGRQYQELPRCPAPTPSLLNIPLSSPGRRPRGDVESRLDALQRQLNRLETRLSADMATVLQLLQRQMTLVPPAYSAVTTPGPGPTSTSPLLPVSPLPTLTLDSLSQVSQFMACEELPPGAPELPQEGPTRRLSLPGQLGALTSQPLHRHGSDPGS
Sequence of Glutaminase kidney isoform, mitochondrial (Homo sapiens) (O94925 whole entry, looked up, canonical isoform): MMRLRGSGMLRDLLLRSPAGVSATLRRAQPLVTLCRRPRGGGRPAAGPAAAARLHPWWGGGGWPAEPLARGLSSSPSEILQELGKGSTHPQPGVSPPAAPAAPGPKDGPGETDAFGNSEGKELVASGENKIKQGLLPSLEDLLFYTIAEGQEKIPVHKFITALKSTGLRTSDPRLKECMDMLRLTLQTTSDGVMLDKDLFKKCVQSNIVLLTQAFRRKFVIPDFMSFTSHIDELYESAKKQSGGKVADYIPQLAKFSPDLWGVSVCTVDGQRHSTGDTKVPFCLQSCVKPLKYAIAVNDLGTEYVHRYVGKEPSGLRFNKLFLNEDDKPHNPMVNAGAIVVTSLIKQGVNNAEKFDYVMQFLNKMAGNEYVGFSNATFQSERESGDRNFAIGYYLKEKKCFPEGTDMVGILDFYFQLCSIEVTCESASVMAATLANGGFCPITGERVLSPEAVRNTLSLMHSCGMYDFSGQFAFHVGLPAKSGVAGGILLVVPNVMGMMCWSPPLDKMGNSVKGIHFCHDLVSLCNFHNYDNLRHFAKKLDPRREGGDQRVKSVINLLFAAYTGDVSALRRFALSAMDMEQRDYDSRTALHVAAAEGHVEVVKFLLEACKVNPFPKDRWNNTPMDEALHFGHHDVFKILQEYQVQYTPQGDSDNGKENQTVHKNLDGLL
Sequence of Luciferin 4-monooxygenase (Photinus pyralis) (P08659 whole entry, looked up): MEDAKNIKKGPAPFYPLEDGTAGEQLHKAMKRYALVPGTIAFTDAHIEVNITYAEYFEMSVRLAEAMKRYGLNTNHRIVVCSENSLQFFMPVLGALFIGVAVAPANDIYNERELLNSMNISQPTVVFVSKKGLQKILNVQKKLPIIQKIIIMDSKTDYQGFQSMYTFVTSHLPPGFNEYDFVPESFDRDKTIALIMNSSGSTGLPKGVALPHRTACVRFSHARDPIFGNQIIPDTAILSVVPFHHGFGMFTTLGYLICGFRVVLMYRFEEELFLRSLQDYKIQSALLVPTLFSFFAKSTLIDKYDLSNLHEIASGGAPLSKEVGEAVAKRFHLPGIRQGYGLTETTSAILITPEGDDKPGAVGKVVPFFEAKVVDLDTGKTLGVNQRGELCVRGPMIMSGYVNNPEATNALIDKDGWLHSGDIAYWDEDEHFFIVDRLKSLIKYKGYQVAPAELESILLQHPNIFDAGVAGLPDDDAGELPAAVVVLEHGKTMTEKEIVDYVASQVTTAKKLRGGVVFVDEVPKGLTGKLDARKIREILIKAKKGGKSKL

Consider `CCOC(=O)C(C)(C)Oc1ccc(Cl)cc1`, for which, in experiment [1], the activity change % (negative = inhibition) was 7.19%. Further, the Potency result in experiment [2], in experiment [3], in experiment [4], in experiment [5], in [6] and in experiment [7] was “inactive” in each case. The Potency entry in experiment [8], in experiment [9], in experiment [10] and in experiment [11] was “inactive” throughout.

With `Nc1ccn([C@H]2CC[C@@H](CO)O2)c(=O)n1`, in experiment [1], the activity change % (negative = inhibition) is 1.36% and 5.95%. Moreover, the Potency result in experiment [2], in experiment [7], in experiment [8], in experiment [9], in experiment [10] and in experiment [11] was “inactive” in each case. Besides, the result in experiment [12] was inactive.

`Cn1c(=O)c2[nH]cnc2n(C)c1=O`: the activity change % (negative = inhibition) in experiment [1] was -10.4%. For the same molecule, the Potency result in [4], in experiment [8], in experiment [9], in experiment [10] and in [11] was “inactive” in each case.

For `CC1(C)O[C@H]2CC(=O)OC[C@]23[C@H]2CC[C@@]4(C)[C@H](c5ccoc5)OC(=O)[C@H]5O[C@]54[C@]2(C)C(=O)C[C@@H]13`, in experiment [2], the Potency entry was “inactive”.

Take `O=C(CCCN1CCC(O)(c2ccc(Cl)cc2)CC1)c1ccc(F)cc1`: the activity change % (negative = inhibition) in [1] is -36.9%. The Potency entry in experiment [3], in [4], in experiment [7], in experiment [8] and in experiment [9] was “inactive” throughout.

`Cn1cnc2c1c(=O)[nH]c(=O)n2C`: the activity change % (negative = inhibition) in experiment [1] was 8.64%. Moreover, the Potency result in experiment [3], in [4], in [5], in experiment [6], in [7] and in experiment [8] was “inactive” in each case. Moreover, the Potency result in [9], in experiment [10] and in [11] was “inactive” in each case. Moreover, in [12], the molecule was classed as inactive.

On to `CC(C)Cc1ccc(C(C)C(=O)O)cc1` (stereo unspecified), for which the activity change % (negative = inhibition) in experiment [1] is -8.69%. For the same molecule, the Potency result in experiment [2], in [3], in [4], in experiment [5], in experiment [7] and in [8] was “inactive” each time. Also, the Potency result in [9], in experiment [10] and in [11] was “inactive” each time. For the same molecule, the result in [12] was inactive.

In the case of `CC(C)NCC(O)COc1ccc(CCOCC2CC2)cc1` (stereo unspecified), the Potency result in experiment [2], in [3], in experiment [4], in experiment [5], in experiment [7] and in experiment [8] was “inactive” each time. The Potency result in experiment [9] and in [10] was “inactive” in each case. Further, the molecule was called inactive in experiment [12].

`Clc1ccc(C(c2ccccc2Cl)C(Cl)Cl)cc1` (stereo unspecified): in experiment [1], the activity change % (negative = inhibition) is -34.3%. Further, the Potency in experiment [2] is 31.6 µM (active) and 10 µM (active) and 5.62 µM (active); in experiment [11], 66.8 µM (active). The Potency entry in [4], in experiment [7], in experiment [8], in experiment [9] and in experiment [10] was “inactive” in each case. Also, in experiment [12], the molecule was classed as inactive.

As to `C[C@@H]1CC(=O)NN=C1c1ccc(NN=C(C#N)C#N)cc1`, the Potency result in [2] was “inactive”.

For `Nc1c2c(nc3ccccc13)CCCC2`, the activity change % (negative = inhibition) in experiment [1] was -14.9%. Moreover, the Potency entry in [3], in experiment [4], in [7], in experiment [8], in experiment [9] and in [10] was “inactive” throughout. In [12], the molecule was classed as inactive.

As for `CN(C)CCOC(c1ccccc1)c1ccccc1`, in experiment [1], the activity change % (negative = inhibition) was -3.52%. Further, the Potency entry in [4], in [5], in [8], in experiment [9] and in [10] was “inactive” in each case.

As to `CC(=O)OCC(CCn1cnc2cnc(N)nc21)COC(C)=O`, the Potency result in experiment [2], in experiment [3], in experiment [4] and in [5] was “inactive” each time.

The values above are taken from PubChem BioAssay (NCATS).
